Potency, activity change, positive = activation and activity change, negative = inhibition data for 19 molecules are collected here from PubChem BioAssay (NCATS).

Assay [1] has as its target Cytochrome P450 2C9 (Homo sapiens) (UniProt P11712). In words: qHTS Assay for Inhibitors and Substrates of Cytochrome P450 2C9 (AID 883). For activity change, negative = inhibition: % is set by controls: 0 for no effect and ±100 for the full control effect. Note: nearly all actives have a fitted effect of over 60% in size. Note: potency is the fitted concentration of half-maximal effect. The gist of the method:
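10nM CYP2C9 + 100uM Luciferin-H (=KM), 25mM KPO4; cpd 10 min 37C; NADPH regen, 60 min 37C; stop/detect with P450 Glo-Buffer 20 min; luminescence. Norm. to 57uM sulphaphenazole as full inhibition.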
In general terms: qHTS replaces the single test concentration by a dilution series.

Assay [2] concerns the target Cytochrome P450 3A4 (Homo sapiens) (UniProt P08684). The assay is described as follows: qHTS Assay for Inhibitors and Substrates of Cytochrome P450 3A4 (AID 884). For activity change, negative = inhibition: series mostly up to about 57 µM; % is set by controls: 0 for no effect and ±100 for the full control effect. Note: nearly all actives have a fitted effect of over 50% in size. Note: potency is the fitted concentration of half-maximal effect. The gist of the method:
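Luminescent readout of luciferin produced by CYP3A4 (20 nM) dealkylation of Luciferin-PPXE, 25 uM (its KM). NADPH-driven reaction ran 60 min at RT after 10 min compound preincubation; data scaled to 57 uM ketoconazole as 100% inhibition.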

Assay [3] has the same target. In words: qHTS Assay for Activators of Cytochrome P450 3A4 (AID 885). Note: nearly all actives have a fitted effect of over 65% in size. The gist of the method:
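Activators are scored by enhanced luminescence from CYP3A4 conversion of luciferin-PPXE (25uM, equal to KM) to luciferin, after 60 min at RT with an NADPH-regenerating system.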

For assay [4], the target named is Cytochrome P450 2D6 (Homo sapiens) (UniProt P10635). In words: qHTS Assay for Inhibitors and Substrates of Cytochrome P450 2D6 (AID 891).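 Note: luciferin methyl ether substrate demethylated by CYP2D6 with NADPH regeneration; % is set by controls: 0 for no effect and ±100 for the full control effect; nearly all actives have a fitted effect of over 60% in size.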 The gist of the method: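 Luminescent read-out of luciferin formed by 5 nM human CYP2D6 demethylating 30 uM Luciferin-ME EGE (Km level) over 60 min at room temperature after NADPH regeneration addition. Data normalized to full inhibition by 1.43 uM quinidine.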

Assay [5] has as its target Cytochrome P450 2C19 (Homo sapiens) (UniProt P33261). The assay is described as follows: qHTS Assay for Inhibitors and Substrates of Cytochrome P450 2C19 (AID 899). Note: nearly all actives have a fitted effect of over 60% in size. Note: potency is the fitted concentration of half-maximal effect. The gist of the method:
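Luminescent read-out of luciferin formed from Luciferin-H EGE (10uM, equal to KM). Enzyme 5nM in 50mM KPO4; compound added, 10 min at 37C, then NADPH regenerating system for 60 min at 37C. Full inhibition defined by 57uM ketoconazole.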

“And” between values parts separate entries of the source, which are not always exact repeats. Identical values can stand only once. Results filed as inconclusive are left out. More than one record can exist for a structure, and the calls need not agree. The source made the active and inactive calls. Calls come from the whole dose curve; as a rule, active = well fitted curve in the direction sought with a large enough effect; inconclusive = small, poorly fitted or top-dose-only effect, or another doubt; inactive = no such curve, though single readings can be large; an effect the other way counts as inactive or inconclusive.

Chain of Cytochrome P450 3A4 (Homo sapiens) (P08684 whole entry, looked up): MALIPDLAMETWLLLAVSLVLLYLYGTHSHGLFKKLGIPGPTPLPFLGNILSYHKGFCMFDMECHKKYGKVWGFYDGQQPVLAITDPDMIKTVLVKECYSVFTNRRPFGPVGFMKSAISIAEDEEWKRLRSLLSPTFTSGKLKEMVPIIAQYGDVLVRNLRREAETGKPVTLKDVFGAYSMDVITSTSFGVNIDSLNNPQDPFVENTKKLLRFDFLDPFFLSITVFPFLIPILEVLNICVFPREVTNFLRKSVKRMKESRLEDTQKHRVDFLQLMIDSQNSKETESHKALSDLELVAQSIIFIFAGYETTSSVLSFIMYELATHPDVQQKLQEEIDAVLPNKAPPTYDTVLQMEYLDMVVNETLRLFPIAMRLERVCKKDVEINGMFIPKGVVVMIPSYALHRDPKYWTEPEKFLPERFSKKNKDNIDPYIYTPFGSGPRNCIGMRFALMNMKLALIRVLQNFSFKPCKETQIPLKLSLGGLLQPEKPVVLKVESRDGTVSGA
Chain of Cytochrome P450 2C9 (Homo sapiens) (P11712 whole entry, looked up): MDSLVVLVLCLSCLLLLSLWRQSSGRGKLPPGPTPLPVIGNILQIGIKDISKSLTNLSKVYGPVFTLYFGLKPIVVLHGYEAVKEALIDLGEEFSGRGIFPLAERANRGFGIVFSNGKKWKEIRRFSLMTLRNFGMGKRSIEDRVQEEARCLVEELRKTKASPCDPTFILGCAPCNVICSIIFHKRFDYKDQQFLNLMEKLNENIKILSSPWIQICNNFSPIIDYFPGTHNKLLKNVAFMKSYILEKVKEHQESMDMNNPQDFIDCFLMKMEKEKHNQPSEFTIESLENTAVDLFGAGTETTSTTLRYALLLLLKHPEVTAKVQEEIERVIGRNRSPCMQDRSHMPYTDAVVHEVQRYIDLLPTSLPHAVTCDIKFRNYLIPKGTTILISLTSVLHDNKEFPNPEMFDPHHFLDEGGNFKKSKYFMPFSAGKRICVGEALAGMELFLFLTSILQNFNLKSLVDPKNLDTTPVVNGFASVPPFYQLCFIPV
Chain of Cytochrome P450 2C19 (Homo sapiens) (P33261 whole entry, looked up): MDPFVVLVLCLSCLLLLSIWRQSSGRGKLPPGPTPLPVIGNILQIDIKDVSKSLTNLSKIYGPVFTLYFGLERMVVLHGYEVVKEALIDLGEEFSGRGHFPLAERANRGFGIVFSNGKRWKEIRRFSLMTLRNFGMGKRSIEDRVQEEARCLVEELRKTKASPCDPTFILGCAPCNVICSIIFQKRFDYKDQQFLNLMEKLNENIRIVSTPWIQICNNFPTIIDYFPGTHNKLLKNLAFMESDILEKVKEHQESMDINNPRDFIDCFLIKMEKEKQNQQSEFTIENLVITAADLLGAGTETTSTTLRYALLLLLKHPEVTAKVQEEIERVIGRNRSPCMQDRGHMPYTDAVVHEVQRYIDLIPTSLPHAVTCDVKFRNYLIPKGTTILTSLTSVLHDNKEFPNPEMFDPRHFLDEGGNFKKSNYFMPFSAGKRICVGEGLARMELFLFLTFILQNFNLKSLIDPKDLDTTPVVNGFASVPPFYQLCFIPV
Chain of Cytochrome P450 2D6 (Homo sapiens) (P10635 whole entry, looked up): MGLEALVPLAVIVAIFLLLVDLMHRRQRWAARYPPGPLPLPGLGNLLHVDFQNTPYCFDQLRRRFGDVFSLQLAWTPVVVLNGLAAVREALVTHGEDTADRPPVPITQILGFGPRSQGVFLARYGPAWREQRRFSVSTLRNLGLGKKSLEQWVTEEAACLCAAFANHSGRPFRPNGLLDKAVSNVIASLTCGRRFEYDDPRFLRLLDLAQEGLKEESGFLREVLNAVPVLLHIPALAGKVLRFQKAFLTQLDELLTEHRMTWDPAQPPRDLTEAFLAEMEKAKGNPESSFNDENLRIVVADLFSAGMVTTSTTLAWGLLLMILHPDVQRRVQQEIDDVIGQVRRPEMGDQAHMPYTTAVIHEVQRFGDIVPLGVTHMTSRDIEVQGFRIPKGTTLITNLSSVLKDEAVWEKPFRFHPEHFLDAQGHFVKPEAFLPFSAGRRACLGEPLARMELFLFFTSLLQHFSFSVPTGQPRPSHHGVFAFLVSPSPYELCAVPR

On to `Cc1cc(C)cc(/C=C/C2OCC(O)C2Oc2ccc(C3CCCC3)cc2)c1` (stereo not drawn), for which the Potency result in assay [1], in assay [4] and in assay [5] was “inactive” throughout. In addition, the Potency in assay [2] was 3.16 µM (active). Also, in assay [3], the activity change, positive = activation is -62.6% [at 11.4 µM] (inactive) and -33.3% [at 11.4 µM] (inactive).
Regarding `COc1ccc(OC2C=CC(C#Cc3ccccc3)OC2CO)cc1` (stereo not drawn), the Potency result in assay [1] and in assay [4] was “inactive” each time. In addition, the Potency in assay [2] is 3.98 µM (active). Also, the activity change, positive = activation in assay [3] was -79.3% [at 11.4 µM] (inactive).
Turning to `CCCNC(=O)OC[C@H]1O[C@@H](CCO/N=C\[C@@H](NS(=O)(=O)c2ccc(C)cc2)[C@H](C)/C=C\CC(=O)OC)C=C[C@@H]1Oc1ccc(OC)cc1`, the Potency in assay [1] is 3.98 µM (active); in assay [2], 3.16 µM (active); in assay [5], 3.16 µM (active). Also, the activity change, positive = activation in assay [3] was -106% [at 11.4 µM] (inactive).
As to `COC(=O)C1=C(C)N(Cc2ccccc2)C2=C3C(=O)CCCC3[C@@](O)(C(=O)OC)C(=O)N2C1c1ccccc1` (stereo partly drawn), the Potency result in assay [1], in assay [4] and in assay [5] was “inactive” each time. For the same molecule, in assay [2], the activity change, negative = inhibition was -20% [at 11.4 µM] (inactive). Moreover, the activity change, positive = activation in assay [3] was -36% [at 11.4 µM] (inactive).
With `CC12C=C(/C=C/c3ccc(Br)cc3)C(C)(C1)C(c1ccc(Br)cc1)CC2=O` (stereo not drawn), the Potency in assay [1] is 2.51 µM (active); in assay [2] it was 3.98 µM (active). Besides, the activity change, positive = activation in assay [3] is -72.7% [at 11.4 µM] (inactive). Besides, the Potency result in assay [5] is “inactive”.
For the molecule `CCC(=O)[C@]12O[C@@]3(C4C(=O)OCCC41)N(Cc1ccccc1)C(C)=C(C(=O)OC)C(c1ccccc1)N3C2=O` (stereo partly drawn), the Potency result in assay [1], in assay [4] and in assay [5] was “inactive” each time. In addition, in assay [2], the Potency is 1.26 µM (active). The activity change, positive = activation in assay [3] is -106% [at 11.4 µM] (inactive).
Turning to `CC(C)(C)c1ccc(OC2C=CC(C#Cc3ccccc3)OC2CO)cc1` (stereo not drawn), the Potency result in assay [1], in assay [4] and in assay [5] was “inactive” throughout. Moreover, the Potency in assay [2] was 3.16 µM (active). For the same molecule, in assay [3], the activity change, positive = activation is -73.2% [at 11.4 µM] (inactive).
With `CC1CCC2C(=O)OC(COc3ccc(C(C)(C)C)cc3)CN2C1c1ccc(Br)cc1` (stereo not drawn), the Potency result in assay [1] and in assay [4] was “inactive” each time. Moreover, the activity change, negative = inhibition in assay [2] is -22.1% [at 11.4 µM] (inactive) and -29.8% [at 11.4 µM] (inactive) and -21% [at 11.4 µM] (inactive). For the same molecule, the activity change, positive = activation in assay [3] was -42.1% [at 11.4 µM] (inactive) and -33.2% [at 11.4 µM] (inactive). In addition, the Potency in assay [5] is 251 nM (active) and inactive.
`C=C(C)C(O)/C=C/c1ccc(Br)cc1` (stereo not drawn): the Potency in assay [1] is 3.16 µM (active); in assay [2], 3.98 µM (active); in assay [5], 0.02 µM (active). For the same molecule, the activity change, positive = activation in assay [3] is -65.3% [at 11.4 µM] (inactive).
With `COC(=O)C1=C(C)N(Cc2ccccc2)[C@]23O[C@](C(=O)OC)(C(=O)N2C1c1ccccc1)C(C(=O)OC)C3C(=O)OC` (stereo partly drawn), the Potency result in assay [1], in assay [4] and in assay [5] was “inactive” in each case. Further, the activity change, negative = inhibition in assay [2] is -20.8% [at 11.4 µM] (inactive). In assay [3], the activity change, positive = activation is -46.5% [at 11.4 µM] (inactive).
On to `C=CCC1C=CC(Oc2ccc(OC)cc2)C(CO)O1` (stereo not drawn), for which the Potency result in assay [1], in assay [4] and in assay [5] was “inactive” in each case. Besides, the Potency in assay [2] is 3.98 µM (active). The activity change, positive = activation in assay [3] is -64.8% [at 11.4 µM] (inactive).
Take `C/C=C/OC(=O)NC(c1ccccc1)[C@@]1(C(=O)OC)CCCC1=O` (stereo partly drawn): the Potency result in assay [1] and in assay [4] was “inactive” in each case. For the same molecule, the Potency in assay [2] is 1 µM (active); in assay [5] it was 1.26 µM (active). In assay [3], the activity change, positive = activation was -81.6% [at 11.4 µM] (inactive).
As for `CC12C=C(/C=C/C=C/c3ccccc3)C(C)(C1)C(/C=C/c1ccccc1)CC2=O` (stereo not drawn), the Potency in assay [1] was 3.16 µM (active); in assay [2], 3.98 µM (active); in assay [5], 1.58 µM (active). In addition, the activity change, positive = activation in assay [3] was -62.5% [at 11.4 µM] (inactive).
Take `CC#CCOCC/C=C1/c2ccccc2C(OC)C1C` (stereo not drawn): the Potency entry in assay [1] and in assay [4] was “inactive” throughout. Further, the Potency is 3.98 µM (active) in assay [2] and 1 µM (active) in assay [5]. For the same molecule, the activity change, positive = activation in assay [3] is -90.8% [at 11.4 µM] (inactive).
Consider `CCCCC1CN2C(CCC(C)C2c2ccc(Br)cc2)C(=O)O1` (stereo not drawn), for which the Potency entry in assay [1] and in assay [4] was “inactive” throughout. Moreover, the Potency in assay [2] is 3.98 µM (active); in assay [5] it was 1.26 µM (active). Further, in assay [3], the activity change, positive = activation was -38.2% [at 11.4 µM] (inactive) and -43.4% [at 11.4 µM] (inactive) and -62.6% [at 11.4 µM] (inactive).
Regarding `C=CCC(O)CC1C2C(CC(O)CC=C)C3C1C3C2OC(C)(C)C` (stereo not drawn), the Potency entry in assay [1] and in assay [4] was “inactive” each time. Moreover, the Potency in assay [2] was 1.58 µM (active); in assay [5], 0.794 µM (active). For the same molecule, the activity change, positive = activation in assay [3] was -98.2% [at 11.4 µM] (inactive).
Regarding `Cc1cc(F)ccc1OC1C=CC(c2ccc3c(c2)OCO3)OC1CO` (stereo not drawn), the Potency in assay [1] and in assay [2] was 3.16 µM (active) throughout. Besides, the activity change, positive = activation in assay [3] was -72.5% [at 11.4 µM] (inactive). For the same molecule, the Potency result in assay [5] was “inactive”.
On to `COc1ccc(O[C@H]2C=C[C@@H](c3ccccc3)O[C@H]2COC(=O)CC/C(C)=N/OCC[C@@H]2C=C[C@H](OC(C)=O)[C@H](COC(C)=O)O2)cc1`, for which the Potency in assay [1] is 3.98 µM (active); in assay [2], 3.98 µM (active); in assay [5], 0.398 µM (active). In addition, the activity change, positive = activation in assay [3] is -91.8% [at 11.4 µM] (inactive).
In the case of `CCCCC#CC1C=CC(Oc2ccc(OC)cc2)C(CO)O1` (stereo not drawn), the Potency entry in assay [1] and in assay [4] was “inactive” in each case. For the same molecule, the results for the Potency in assay [2] and in assay [5] were 3.16 µM (active) and 2 µM (active), respectively. In addition, the activity change, positive = activation in assay [3] was -94.2% [at 11.4 µM] (inactive).
